Measured values from PubChem BioAssay (NCATS).
Records with an inconclusive call do not appear. The source made the active and inactive calls. The call rests on the fitted dose curve; in most records, active means well fitted cell-killing curve with a large enough effect; inconclusive means small, poorly fitted or top-dose-only effect; inactive means no such curve, though single readings can be large or run the other way.

Assay: qHTS of pediatric cancer cell lines to identify multiple opportunities for drug repurposing: Primary screen for NB-EBc1 cells (AID 1347095)
Settings: NB-EBc1 neuroblastoma viability, CellTiter-Glo luminescence, 48 h; series mostly up to 46 µM
Text: Drug repurposing or repositioning has been offered as a strategy for drug development in oncology programs. This approach has special potential for childhood cancers and other rare or orphan diseases, where the expected return on new drug development has been a disincentive to pharmaceuticals. […] In this project we exploit the poly-pharmacology of drugs to discover new indications via phenotypic screening of a panel of 19 well-characterized cell lines derived from solid tumors seen in children and adolescents. The goal is to identify approved drugs with previously unrecognized anticancer properties that has the potential to reveal new mechanisms and biological processes involved in carcinogenesis or drug resistance. We employed a titration-based paradigm (quantitative high-throughput screening or qHTS), where all compounds were tested at multiple concentrations for their effect on cell viability. Concentration-response curves (CRCs) were derived directly from the primary screen, and both potency and efficacy values were used to identify compounds with robust bioactivity profiles. We screened the NIH Chemical Genomics Center (NCGC) Pharmaceutical Collection (NPC) and Mechanism Interrogation Plate (MIPE) small molecule collections of approved and investigational compounds against these cell lines; and measured metabolically active cells after 48 hours of compound treatment as a proxy for cell viability. […] Assay Submitter: Nathalia J. Martinez, National Center for Advancing Translational Sciences, National Institutes of Health, Rockville, MD, USA; email: natalia.martinez@nih.gov Shen, M et al. Quantitative high-throughput phenotypic screening of pediatric cancer cell lines identifies multiple opportunities for drug repurposing. Oncotarget 2017 Dec 19;9(4):4758-4772. PMID 29435139.
The cells were obtained from University of North Carolina (UNC), Pediatric Preclinical Testing Program (PPT), and Coriell Institute (CI). qHTS cell viability assay: Cells were assayed in growth media at a density of 500-1,000 cells/well. Five microliters of cells were dispensed into 1,536-well, white, solid-bottom, TC-treated plates (Greiner Bio One) using a multidrop dispenser and incubated at 37 degrees C, 5% CO2, under a humidified atmosphere for 5 hours. Twenty-three nanoliters of compounds and controls (neutral control DMSO or positive control bortezomib at final concentration of 2.3 µM) were subsequently transferred by Kalypsys pintool. For primary screens, the MIPE collection was tested at 11-point dilutions (final concentrations range from 0.78 nM to 46 µM) and the NPC collection at 8-point dilutions (final concentrations range from 0.59 nM to 46 µM). Compounds tested in follow-up screens were assayed at 11-point dilutions. Cells were incubated for 48 hours, followed by addition of 3 µL of CellTiter-Glo (Promega). After a 15 min incubation at room temperature, samples were analyzed for luminescence intensity using a ViewLux High-throughput CCD imager equipped with clear filters.
Potency means the concentration at half of the fitted maximal effect.

SMILES	Potency
O=S(=O)(O)CCSSCCS(=O)(=O)O	inactive
FC(F)c1nc2ccccc2n1-c1nc(N2CCOCC2)nc(N2CCOCC2)n1	662 nM (active)
CN[C@@H]1C[C@H]2O[C@@](C)([C@H]1OC)n1c3ccccc3c3c4c(c5c6ccccc6n2c5c31)C(=O)N[C@H]4O	166 nM (active)
CC(=O)N[C@@H]1[C@H](O[C@@H]2c3ccc(c(Cl)c3)Oc3cc4cc(c3O[C@H]3O[C@H](CO)[C@@H](O)[C@H](O)[C@H]3NC(=O)CCCCCCCC(C)C)Oc3ccc(cc3Cl)C[C@H]3NC(=O)[C@H](N)c5ccc(O)c(c5)Oc5cc(O)cc(c5)[C@H](NC3=O)C(=O)N[C@H]4C(=O)N[C@H]3C(=O)N[C@@H]2C(=O)N[C@@H](C(=O)O)c2cc(O)cc(O[C@H]4O[C@H](CO)[C@@H](O)[C@H](O)[C@H]4O)c2-c2cc3ccc2O)O[C@H](CO)[C@@H](O)[C@@H]1O	inactive
COc1cc(OC)cc(-c2ccc3ncc4ccc(=O)n(-c5ccc(N6CCNCC6)c(C(F)(F)F)c5)c4c3c2)c1	3720 nM (active)
CC(C)[C@H](CO)Nc1nc(Nc2cccc(Cl)c2)c2ncn(C(C)C)c2n1	18700 nM (active)
CN(CC(=O)N(Cc1ccc(C2CCCCC2)cc1)c1ccc(C(=O)O)c(O)c1)S(=O)(=O)c1c(F)c(F)c(F)c(F)c1F	26400 nM (active)
CC(C)(O)[C@H]1CC[C@@](C)([C@H]2[C@@H](O)C[C@@]3(C)[C@@H]4C[C@H](O[C@@H]5O[C@H](CO)[C@@H](O)[C@H](O)[C@@H]5O)[C@H]5C(C)(C)[C@@H](O[C@@H]6OC[C@@H](O)[C@H](O)[C@@H]6O)CC[C@@]56C[C@@]46CC[C@]23C)O1	inactive
COc1cc(OC)c(NC(=O)Nc2cc(C)on2)cc1Cl	inactive
NC(=O)c1ncn([C@@H]2O[C@H](CO)[C@@H](O)[C@@H]2O)c1O	inactive
C[C@H](CCC(=O)O)[C@H]1CCC2C3C[C@H](O)[C@@H]4C[C@H](O)CC[C@]4(C)C3CC[C@@]21C (stereo not given in full)	inactive
O=C1NC(O)CCN1[C@@H]1O[C@H](CO)[C@H](O)[C@H]1O (stereo not given in full)	inactive
O=C(O)c1ccc(Nc2ncc3c(n2)-c2ccc(Cl)cc2C(c2c(F)cccc2F)=NC3)cc1	66.2 nM (active)
CN(C)c1ccc2cc(C(=O)N[C@@H](CCCN=C(N)CCl)C(=O)NCc3ccccc3)ccc2c1	23500 nM (active)
CCc1ccc(C(=O)Nc2cc(CN3CCN(C)CC3)cc(C(F)(F)F)c2)cc1C#Cc1cnc2ccnn2c1	11800 nM (active)
CC(C)C[C@H](NC(=O)[C@@H](NC(=O)c1cccc(-c2ccccc2)n1)[C@@H](C)O)B(O)O	83.3 nM (active)
NC(=O)c1cccc(-c2cccc(OC(=O)NC3CCCCC3)c2)c1	inactive
Cc1noc(-c2ccc(CSCCC(=O)O)cc2)c1NC(=O)OC(C)c1ccccc1Cl (stereo not given)	inactive
O=C1NC(=O)C(=Cc2ccc3nccc(-c4ccncc4)c3c2)S1	118 nM (active)
CC(=O)NC(CS)C(=O)O (stereo not given)	inactive

SMILES	Potency
CC(Oc1ccc(O)cc1)(P(=O)(O)O)P(=O)(O)O	inactive
CC(C)NC[C@@H](C(=O)N1CCN(c2ncnc3c2[C@H](C)C[C@H]3O)CC1)c1ccc(Cl)cc1	833 nM (active)
Cn1cnc(=N)c2[nH]cnc21	662 nM (active)
COc1ccc(Nc2nccc(NCCO)n2)cc1	inactive
O=C1c2cccc(O)c2C(=O)c2c(O)cc(CO)cc21	inactive
C[C@@]12C[C@@]3(O)O[C@@H](O1)[C@]1(COC(=O)c4ccccc4)[C@@H]3C[C@@]12O[C@@H]1O[C@H](CO)[C@@H](O)[C@H](O)[C@@H]1O	inactive
OCC(O)C(O)C(O)CO (stereo not given)	inactive
Cc1cnc(Nc2ccc(CN3CCOCC3)cc2)nc1Nc1cccc(S(=O)(=O)NC(C)(C)C)c1	2640 nM (active)
N[C@H]1CN(c2c(F)cc3c(=O)c(C(=O)O)cn(C4C[C@@H]4F)c3c2Cl)CC12CC2 (stereo not given in full)	inactive
Cc1ccc2nc(NCCN)c3ncc(C)n3c2c1	7430 nM (active)
CN(C)CC(=O)N1CCC(c2ccc(NC(=O)c3ncc(C#N)[nH]3)c(C3=CCCCC3)c2)CC1	23500 nM (active)
Cc1[nH]c(C=C2C(=O)Nc3ccccc32)c(C)c1CCC(=O)O	148 nM (active)
C=CCNc1c(O)cc2c(O)c1C[C@@H](C)C[C@H](OC)[C@@H](O)[C@@H](C)C=C(C)[C@H](OC(N)=O)[C@@H](OC)C=CC=C(C)C(=O)N2	1320 nM (active)
CN(N=O)C(=O)N[C@H]1C(O)OC(CO)[C@@H](O)[C@H]1O (stereo not given in full)	inactive
COc1cc2c(Nc3ccc(Cl)c(Cl)c3F)ncnc2cc1OCC1C[C@@H]2CN(C)C[C@H]2C1	16600 nM (active)
Cc1cnc(Nc2ccc(N3CCN(C)CC3)cc2)nc1Nc1cccc(S(=O)(=O)NC(C)(C)C)c1	1870 nM (active)
c1cc(CN2CCCNCCNCCCNCC2)ccc1CN1CCCNCCNCCCNCC1	inactive
CCN(CC)Cc1ccc2cc(COC(=O)Nc3ccc(C(=O)NO)cc3)ccc2c1	833 nM (active)
CC(C)OC(=O)[C@H](C)N[P@](=O)(OC[C@H]1O[C@@H](n2ccc(=O)[nH]c2=O)[C@](C)(F)[C@H]1O)Oc1ccccc1	inactive
C=C1C(=CC=C2CCC[C@]3(C)[C@@H]([C@H](C)CCCC(C)(C)O)CC[C@@H]23)C[C@@H](O)C[C@@H]1O	2960 nM (active)
